# Results filed as inconclusive are left out. Where a call stands in place of a potency, no number is given. Unmarked numbers belong to inactive results. Activity calls are given as the source filed them. The call rests on the fitted dose curve; in most records, active means well fitted cell-killing curve with a large enough effect; inconclusive means small, poorly fitted or top-dose-only effect, or effect the other way; inactive means flat fitted curve, though single readings scatter.
# Tested on: HeLa
# Assay: Primary qHTS to identify gynecologic anti-cancer compounds using libraries of approved drugs and bioactive compounds (AID 1345084); further: nearly all actives have a fitted effect of over 55% in size
# Conditions: Gynecologic cancer cell panel viability, ATPlite luminescence, 48 h; series mostly up to 57.5 µM
# From the text: National Center for Advancing Translational Sciences [NCATS] Assay Overview: Chemotherapeutic drug responses vary from cancer to cancer and from patient to patient. These variations could be caused by a number of factors including patient genomic background, tumor mutations, tumor heterogeneity, and aspects of drug treatment. Chemotherapeutic drug resistance is also a common issue and can lead to ineffective treatment and patient death. Here we have profiled the cell killing effects of thousands of compounds to characterize the responses in three gynecological cancers, identify cancer-selective compounds, and understand the diversity of responses to these compounds from pan-cancer suppressors to single cell line selective compounds. In this assay, we screened a 7,914 compound drug library that included approved drug and bioactive compounds in six ovarian, three cervical, and […] placental cancer cell lines using the ATPlite assay for cell viability. […] The cervical cancer cell lines included HeLa, Ca Ski, and C-33 A. The placental cancer cell lines included JEG-3. HEK 293T cells were used as the control cell line to determine the selectivity index. ATPlite is a luminescence based assay reliant on the conversion of a luciferase substrate to light in the presence of ATP. As a cytotoxic compound will suppress growth and decrease the number of cells, the concentration of ATP will decrease, and less light signal will be detected in the well.
# Assay Protocol Summary: 1,000 cells in 4 uL of media were dispensed into white, solid bottom 1536-well plates using a Multidrop Combi (Thermo Scientific). The Assay plates were incubated for 16 hours at 37 C with 5% CO2 in assay plates, followed by the addition of 23 nL of DMSO or drug dissolved in DMSO. Each compound was assayed in five concentrations (0.092, 0.46, 2.3, 11.5, and 57.5 uM), using the automated Wako 1536 Pin Tool workstation and incubated at 37 C with 5% CO2 48 hours. 4 uL of ATPlite, the ATP monitoring reagent, was then added to the each well of the assay plates using the Multidrop Combi reagent dispenser followed by incubation for 15 minutes at room temperature. The resulting luminescence was measured using the ViewLux plate reader.
# Potency means the concentration at half of the fitted maximal effect.
Compound,Potency,"activity change, negative = cytotoxicity"
CCN(C)C(=O)Oc1cccc([C@H](C)N(C)C)c1,inactive,
CCCOc1ccc(C(=O)OCCN(CC)CC)cc1N,inactive,
COc1c(N2CCNC(C)C2)c(F)cc2c(=O)c(C(=O)O)cn(C3CC3)c12 (stereo not given),inactive,
O=P(O)(O)C(O)(Cc1cccnc1)P(=O)(O)O,inactive,
O=C(N[C@H](CO)[C@H](O)c1ccc([N+](=O)[O-])cc1)C(Cl)Cl,inactive,
CCC(C)(C)c1ccc(CC(C)CN2C[C@@H](C)O[C@@H](C)C2)cc1 (stereo not given in full),inactive,
Cc1noc(NS(=O)(=O)c2ccc(N)cc2)c1C,inactive,
COC(=O)Nc1nc2ccc(C(=O)c3ccccc3)cc2[nH]1,1 µM (active),
Clc1ccccc1CN1CCc2sccc2C1,inactive,
CCn1cc(C(=O)O)c(=O)c2cc(F)c(N3CCNCC3)nc21,inactive,
O=C(NCC1CN(c2ccc(N3CCOCC3=O)cc2)C(=O)O1)c1ccc(Cl)s1 (stereo not given),inactive,
CCc1c2c(nc3ccc(OC(=O)N4CCC(N5CCCCC5)CC4)cc13)-c1cc3c(c(=O)n1C2)COC(=O)[C@]3(O)CC,inactive,
Cn1c(=O)c2c(ncn2CC(O)CO)n(C)c1=O (stereo not given),inactive,
Cc1onc(-c2ccccc2Cl)c1C(=O)N[C@@H]1C(=O)N2[C@@H]1SC(C)(C)[C@@H]2C(=O)O,inactive,
Cc1cc(NS(=O)(=O)c2ccc(N)cc2)no1,inactive,
CCC(=O)O[C@]1(C(=O)SCF)[C@H](C)C[C@H]2[C@@H]3C[C@H](F)C4=CC(=O)C=C[C@]4(C)[C@@]3(F)[C@@H](O)C[C@@]21C,inactive,
CCCc1nc(C)c2c(=O)[nH]c(-c3cc(S(=O)(=O)N4CCN(CC)CC4)ccc3OCC)nn12,inactive,
COc1ccc(-c2ccc3cc(C(=O)O)ccc3c2)cc1C12CC3CC(CC(C3)C1)C2,inactive,
CCN[C@H]1C[C@H](C)S(=O)(=O)c2sc(S(N)(=O)=O)cc21,inactive,
CNC1CCCN(c2c(F)cc3c(=O)c(C(=O)O)cn(C4CC4)c3c2OC)C1 (stereo not given),inactive,

Compound,Potency,"activity change, negative = cytotoxicity"
N[C@@H](C(=O)N[C@@H]1C(=O)N2C(C(=O)O)=C(Cl)CS[C@H]12)c1ccccc1,,2.57% [at 11.6 µM]
CC1=CC(=O)c2ccccc2C1=O,inactive,
COc1cc2c(Nc3ccc(Br)cc3F)ncnc2cc1OCC1CCN(C)CC1,inactive,
CC(C)(C#N)c1cc(Cn2cncn2)cc(C(C)(C)C#N)c1,inactive,
Nc1nc(=S)c2[nH]cnc2[nH]1,1.41 µM (active),
CO[C@@H]1[C@@H](OC(N)=O)[C@@H](O)[C@H](Oc2ccc3c(O)c(NC(=O)c4ccc(O)c(CC=C(C)C)c4)c(=O)oc3c2C)OC1(C)C,inactive,
CCOC(=O)c1ccc(C#Cc2ccc3c(c2)C(C)(C)CCS3)nc1,inactive,
COC(=O)Nc1nc2ccc(Sc3ccccc3)cc2[nH]1,2.24 µM (active),
CCOC(=O)[C@H](CCc1ccccc1)N[C@H]1CS[C@H](c2cccs2)CN(CC(=O)O)C1=O,inactive,
CC(C)(C)NC(=O)[C@H]1CC[C@H]2[C@@H]3CC[C@H]4NC(=O)C=C[C@]4(C)[C@H]3CC[C@]12C,inactive,
CCC(=O)O[C@]1(C(=O)CCl)[C@@H](C)C[C@H]2[C@@H]3CCC4=CC(=O)C=C[C@]4(C)[C@@]3(F)[C@@H](O)C[C@@]21C,inactive,
COC(c1ccccc1)(c1ccccc1)[C@H](Oc1nc(C)cc(C)n1)C(=O)O,inactive,
COc1ccc(C(=O)CC(=O)c2ccc(C(C)(C)C)cc2)cc1,inactive,
CCn1cc(C(=O)O)c(=O)c2cc(F)c(N3CCNCC3)cc21,inactive,
O=c1cc(O)c(Cl)c[nH]1,inactive,
CN1CCN(c2c(F)cc3c(=O)c(C(=O)O)cn(CCF)c3c2F)CC1,inactive,
CNCC[C@H](Oc1cccc2ccccc12)c1cccs1,inactive,
Cc1nnc(C(=O)NC(C)(C)c2nc(C(=O)NCc3ccc(F)cc3)c(O)c(=O)n2C)o1,inactive,
Oc1c(Cl)cc(Cl)c2cccnc12,inactive,
COc1ccc2c(c1)c(CC(=O)OCC(=O)O)c(C)n2C(=O)c1ccc(Cl)cc1,inactive,

# From PubChem BioAssay (NCATS)
